Source: PubChem BioAssay AID1159580 (chemical genetic matrix, 2015)
Hit rate of the full screen: of about 5,500 compounds, about 2,000 (36%) were called active. Inconclusive results (about 18%) are left out. Cut-off read from the data, not from the text of the source: active = normalized growth mostly below about 0.91 (no sharp cut-off); inconclusive = no clear call, values can overlap the other calls; inactive = mostly above about 0.92. This is one part of the list.

Assay: chemical genetic growth profiling, strain panel (AID 1159580);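 note: tested at 20 µM; growth read once vehicle control cultures reached saturation at 30 °C; 1 = growth at the plate median or of vehicle wells; lower values mean less growth of the strain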
Conditions: growth OD

Measured: normalized growth

CCCCCCCCCCCCCC(=O)OC1C(C)C2(O)C(C=C(CO)CC3(O)C(=O)C(C)=CC32)C2C(C)(C)C12OC(C)=O (centres undefined)
inactive: S. cerevisiae deletion strains, locus YJR043C, strain POL32, stronger effect = lower value 1.03 | S. cerevisiae deletion strains, locus YJR075W, strain HOC1, stronger effect = lower value 1 | S. cerevisiae deletion strains, locus YKL009W, strain mrt4, stronger effect = lower value 0.973 | S. cerevisiae deletion strains, locus YKL068W, stronger effect = lower value 1.01 | S. cerevisiae deletion strains, locus YKL085W, strain MDH1 (second series), stronger effect = lower value 0.966 | S. cerevisiae deletion strains, locus YKL085W, strain MDH1, stronger effect = lower value 0.966 | S. cerevisiae deletion strains, locus YKL160W, strain elf1, stronger effect = lower value 1 | S. cerevisiae deletion strains, locus YKL190W, strain CNB1, stronger effect = lower value 1.02 | S. cerevisiae deletion strains, locus YKR001C, strain vps1, stronger effect = lower value 0.981 | S. cerevisiae deletion strains, locus YKR026C, strain gcn3, stronger effect = lower value 0.964 | S. cerevisiae deletion strains, locus YKR091W, strain srl3, stronger effect = lower value 0.979 | S. cerevisiae deletion strains, locus YLL001W, strain dnm1, stronger effect = lower value 0.991 | S. cerevisiae deletion strains, locus YLL026W, stronger effect = lower value 0.988 | S. cerevisiae deletion strains, locus YLL041C, strain sdh2, stronger effect = lower value 0.984 | S. cerevisiae deletion strains, locus YLR027C, strain aat2, stronger effect = lower value 0.992 | S. cerevisiae deletion strains, locus YLR039C, strain RIC1, stronger effect = lower value 1.06 | S. cerevisiae deletion strains, locus YLR058C, strain SHM2, stronger effect = lower value 0.996 | S. cerevisiae deletion strains, locus YLR102C, strain apc9, stronger effect = lower value 0.998 | S. cerevisiae deletion strains, locus YLR221C, strain rsa3, stronger effect = lower value 0.972 | S. cerevisiae deletion strains, locus YLR258W, strain gsy2, stronger effect = lower value 0.988 | S. cerevisiae deletion strains, locus YLR262C, strain YPT6 (second series), stronger effect = lower value 0.993 | S. cerevisiae deletion strains, locus YLR262C, strain YPT6, stronger effect = lower value 0.988 | S. cerevisiae deletion strains, locus YLR268W, strain sec22, stronger effect = lower value 1.01 | S. cerevisiae deletion strains, locus YLR320W, strain mms22, stronger effect = lower value 0.974 | S. cerevisiae deletion strains, locus YLR330W, strain CHS5, stronger effect = lower value 0.997 | S. cerevisiae deletion strains, locus YLR342W, strain FKS1 (second series), stronger effect = lower value 1.03 | S. cerevisiae deletion strains, locus YLR342W, strain FKS1, stronger effect = lower value 0.982 | S. cerevisiae deletion strains, locus YLR357W, strain rsc2, stronger effect = lower value 0.954 | S. cerevisiae deletion strains, locus YLR370C, strain arc18, stronger effect = lower value 0.988 | S. cerevisiae deletion strains, locus YLR371W, strain rom2, stronger effect = lower value 0.994 | S. cerevisiae deletion strains, locus YLR384C, strain iki3, stronger effect = lower value 0.99 | S. cerevisiae deletion strains, locus YLR418C, strain cdc73, stronger effect = lower value 0.973 | S. cerevisiae deletion strains, locus YML016C, strain PPZ1, stronger effect = lower value 1.03 | S. cerevisiae deletion strains, locus YML032C, strain rad52, stronger effect = lower value 0.976 | S. cerevisiae deletion strains, locus YML120C, strain ndi1, stronger effect = lower value 0.983 | S. cerevisiae deletion strains, locus YML124C, strain tub3, stronger effect = lower value 0.998 | S. cerevisiae deletion strains, locus YMR058W, strain fet3, stronger effect = lower value 0.983 | S. cerevisiae deletion strains, locus YMR078C, strain ctf18, stronger effect = lower value 0.991 | S. cerevisiae deletion strains, locus YMR125W, strain sto1, stronger effect = lower value 0.993 | S. cerevisiae deletion strains, locus YMR129W, stronger effect = lower value 0.976 | S. cerevisiae deletion strains, locus YMR205C, strain PFK2, stronger effect = lower value 0.926 | S. cerevisiae deletion strains, locus YMR223W, strain ubp8, stronger effect = lower value 0.971 | S. cerevisiae deletion strains, locus YMR231W, strain pep5, stronger effect = lower value 0.986 | S. cerevisiae deletion strains, locus YMR263W, strain SAP30, stronger effect = lower value 1 | S. cerevisiae deletion strains, locus YMR307W, strain GAS1, stronger effect = lower value 0.922 | S. cerevisiae deletion strains, locus YNL067W, strain RPL9B, stronger effect = lower value 1.01 | S. cerevisiae deletion strains, locus YNL071W, strain lat1, stronger effect = lower value 0.991 | S. cerevisiae deletion strains, locus YNL128W, strain TEP1, stronger effect = lower value 1.01 | S. cerevisiae deletion strains, locus YNL153C, strain GIM3, stronger effect = lower value 0.999 | S. cerevisiae deletion strains, locus YNL209W, strain ssb2, stronger effect = lower value 0.99 | S. cerevisiae deletion strains, locus YNL233W, strain BNI4, stronger effect = lower value 1 | S. cerevisiae deletion strains, locus YNL248C, strain rpa49, stronger effect = lower value 0.995 | S. cerevisiae deletion strains, locus YNL250W, strain rad50, stronger effect = lower value 0.981 | S. cerevisiae deletion strains, locus YNL271C, strain bni1, stronger effect = lower value 1 | S. cerevisiae deletion strains, locus YNL298W, strain CLA4, stronger effect = lower value 0.976 | S. cerevisiae deletion strains, locus YNL307C, strain MCK1, stronger effect = lower value 0.99 | S. cerevisiae deletion strains, locus YNL322C, strain KRE1 (second series), stronger effect = lower value 0.978 | S. cerevisiae deletion strains, locus YNL322C, strain KRE1, stronger effect = lower value 0.997 | S. cerevisiae deletion strains, locus YNR049C, strain mso1, stronger effect = lower value 0.981 | S. cerevisiae deletion strains, locus YNR052C, strain pop2, stronger effect = lower value 0.995 | S. cerevisiae deletion strains, locus YOL006C, strain TOP1, stronger effect = lower value 1.03 | S. cerevisiae deletion strains, locus YOL012C, strain htz1 0.932 | S. cerevisiae deletion strains, locus YOL147C, strain pex11, stronger effect = lower value 0.99 | S. cerevisiae deletion strains, locus YOR001W, strain rrp6, stronger effect = lower value 1.01 | S. cerevisiae deletion strains, locus YOR061W, strain CKA2, stronger effect = lower value 1.02 | S. cerevisiae deletion strains, locus YOR069W, strain VPS5, stronger effect = lower value 1.02 | S. cerevisiae deletion strains, locus YOR070C, strain gyp1, stronger effect = lower value 0.987 | S. cerevisiae deletion strains, locus YOR080W, strain dia2, stronger effect = lower value 0.977 | S. cerevisiae deletion strains, locus YOR083W, strain WHI5, stronger effect = lower value 1.01 | S. cerevisiae deletion strains, locus YOR106W, strain vam3, stronger effect = lower value 0.999 | S. cerevisiae deletion strains, locus YOR136W, strain idh2, stronger effect = lower value 0.981 | S. cerevisiae deletion strains, locus YOR144C, strain elg1, stronger effect = lower value 1 | S. cerevisiae deletion strains, locus YOR184W, strain ser1, stronger effect = lower value 0.979 | S. cerevisiae deletion strains, locus YOR265W, strain rbl2, stronger effect = lower value 0.997 | S. cerevisiae deletion strains, locus YOR270C, strain vph1, stronger effect = lower value 0.948 | S. cerevisiae deletion strains, locus YOR290C, strain snf2, stronger effect = lower value 0.947 | S. cerevisiae deletion strains, locus YOR316C, strain cot1, stronger effect = lower value 0.994 | S. cerevisiae deletion strains, locus YPL051W, strain arl3, stronger effect = lower value 1.02 | S. cerevisiae deletion strains, locus YPL055C, strain LGE1, stronger effect = lower value 1.02 | S. cerevisiae deletion strains, locus YPL078C, strain atp4, stronger effect = lower value 0.989 | S. cerevisiae deletion strains, locus YPL106C, strain sse1, stronger effect = lower value 0.985 | S. cerevisiae deletion strains, locus YPL240C, strain hsp82, stronger effect = lower value 0.961 | S. cerevisiae deletion strains, locus YPL241C, strain CIN2, stronger effect = lower value 0.972 | S. cerevisiae deletion strains, locus YPR119W, strain clb2, stronger effect = lower value 0.993 | S. cerevisiae deletion strains, locus YPR141C, strain kar3, stronger effect = lower value 0.986 | S. cerevisiae deletion strains, locus YPR163C, strain tif3, stronger effect = lower value 0.998 | S. cerevisiae deletion strains, locus YPR167C, strain met16, stronger effect = lower value 1 | S. cerevisiae deletion strains, strain wtn01, stronger effect = lower value 1.01 | S. cerevisiae strains, strain wild type, stronger effect = lower value 1.04
